# Screening data deposited in PubChem by Sanford-Burnham Center for Chemical Genomics.
# CYP2C19 inhib – blockers of cytochrome P450 2C19 activity – biochemical, luminescence, ADME assay, primary screen. AID 778, 2007. hit rate 21% among 96,000. CYP2C19 Supersomes, luciferin-H EGE luminescence, 30 min. inhibition, % at 5 µM. P33261;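 active = CYP2C19 inhibition above a set limit at 5 µM in the primary screen, cut at about 50% in these data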;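 also: plate controls were negative control wells for no effect and 2.5 mM tranylcypromine positive control for full effect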
# CYP2C19 activ – human CYP2C19 activators, primary screen, biochemical, luminescence. Cytochrome P450 2C19 (Homo sapiens), P33261. activation factor at 5 µM. 96,000 tested, under 10 active. recombinant CYP2C19, luciferin-H EGE luminescence; hits give high values; 0 = fully inhibited enzyme, 1 = untreated enzyme;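 active = activation factor of at least 2 at 5 µM in the primary screen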;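 also: 0 = wells with 2.5 mM tranylcypromine and 1 = vehicle-only wells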
# CYP2C9 inhib – blockers of cytochrome P450 2C9 activity – biochemical, luminescence, ADME assay, primary screen | AID 777, 2007 | inhibition, % at 5 µM | hit rate 20% among 96,000 | CYP2C9 Supersomes, luciferin-H conversion;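 active = blocking of liver enzyme CYP2C9 beyond about 50% at 5 µM, limit read from the data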
# CYP2C9 activ – human CYP2C9 activators, primary screen, biochemical, luminescence; Cytochrome P450 2C9 (Homo sapiens), P11712; recombinant CYP2C9, luciferin-H conversion; hits give high values; factor 1 = untreated enzyme, 0 = blocked; activation factor at 5 µM; hit rate 1.4% among 96,000;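 active = activation factor of 2 or more for CYP2C9 at a 5 µM dose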;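 also: 0 = sulfaphenazole-blocked wells and 1 = vehicle-only wells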
# PLAP act – PLAP enzyme activators, biochemical, luminescence, HTS; AID 696, 2007; activation fold at 20 µM; hit rate 1.2% among 96,000; purified PLAP enzyme, luminescent substrate read-out; hits give high values; Alkaline phosphatase, placental type (Homo sapiens), P05187; in the data active = activation fold above about 2
# Target sequence (P05187 whole entry, looked up): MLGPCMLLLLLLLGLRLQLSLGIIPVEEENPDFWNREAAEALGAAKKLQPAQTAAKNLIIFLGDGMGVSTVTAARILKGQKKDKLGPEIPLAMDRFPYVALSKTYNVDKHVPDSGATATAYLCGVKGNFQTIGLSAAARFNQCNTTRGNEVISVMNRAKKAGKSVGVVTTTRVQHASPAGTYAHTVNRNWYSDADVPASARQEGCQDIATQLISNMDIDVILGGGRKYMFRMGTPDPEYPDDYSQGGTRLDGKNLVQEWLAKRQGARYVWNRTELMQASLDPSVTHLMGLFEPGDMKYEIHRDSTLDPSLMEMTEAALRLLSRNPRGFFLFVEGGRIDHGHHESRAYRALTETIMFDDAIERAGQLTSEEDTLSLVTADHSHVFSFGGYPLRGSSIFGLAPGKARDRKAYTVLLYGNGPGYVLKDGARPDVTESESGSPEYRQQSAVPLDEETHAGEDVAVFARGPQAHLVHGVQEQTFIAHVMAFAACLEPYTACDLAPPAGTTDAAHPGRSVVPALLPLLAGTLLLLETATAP
# An asterisk follows results filed as active. A selection: hits, their analogues and other compounds. The true share with any hit is near 31%.
SMILES,CYP2C19 inhib,CYP2C19 activ,CYP2C9 inhib,CYP2C9 activ,PLAP act
Cc1ccc2c(c1)NC(=O)C(CC(=O)NCCCN1CCN(c3cc(C)ccc3C)CC1)O2 (stereo not given),7,0.9,11,0.9,1.6
CCCCOCCCNc1ncnc2c1[nH]c1ccccc12,52*,0.5,66*,0.3,1.1
CCOC(=O)c1c(C)[nH]c(N=Nc2cccc(C)c2)c1C,56*,0.4,93*,0.1,1.3
COc1ccccc1C(=O)NCCC(=O)N1CC(=O)Nc2ccccc21,-17,1.2,-97,2*,1
Clc1cc(Sc2ccc(Br)cc2)nnc1-c1ccccc1,54*,0.5,68*,0.3,1
Cc1cccc(N(CC(=O)NC2CCCCC2)C(=O)c2ccc(C)s2)c1,40,0.6,60*,0.4,1
O=C(NCc1ccc2c(c1)OCO2)c1cc2ncc(Br)cn2n1,11,0.9,21,0.8,1
Cc1ccc(S(=O)(=O)N2CCOCC2)c(C)c1-n1cnnn1,-9,1.1,-198,3*,0.8
COc1nnc(-c2ccc(N3CCOCC3)c(NC(=O)c3ccccc3)c2)c2ccccc12,81*,0.2,70*,0.3,1.5
N#C/C(=C(/O)CSc1nnc(Cc2cccs2)n1C1CCCCC1)c1nc2ccccc2[nH]1,61*,0.4,37,0.6,2.7*
Cc1c(C(=O)NCc2cccnc2)oc2ccc(S(=O)(=O)N3CCCC(C)C3)cc12 (stereo not given),17,0.8,49,0.5,1.4
COc1ccc(C(=O)Nc2cccc(C)c2)cc1S(=O)(=O)N1CCOCC1,23,0.8,6,0.9,0.9
COc1cc2c(OC)cccc2cc1C(=O)O,5,0.9,-2,1,1
CCC(=O)N(Cc1ccc(S(N)(=O)=O)cc1)C1CC(=O)N(c2ccc(OC)cc2)C1=O (stereo not given),-6,1.1,0,1,1.1
CCOC(=O)c1cc(NC(=O)c2ccoc2C)cc(C(=O)OCC)c1,40,0.6,52*,0.5,1.3
O=c1cc(-c2ccccc2)c2ccc(O)c(CN3CCCCC3)c2o1,-4,1,-8,1.1,1
CC(CC(=O)Nc1ccc(Cl)c([N+](=O)[O-])c1)c1ccccc1 (stereo not given),76*,0.2,74*,0.3,0.8
Cc1cccc(N2CCN(Cc3ccoc3)CC2)c1C,31,0.7,16,0.8,1
CC(=O)Nc1nonc1-c1ccccc1,-8,1.1,-14,1.1,1
CCOc1ccc(NC(=O)CCSc2nc3c(c(CC)c2C#N)C(=O)CC(C)(C)C3)cc1,90*,0.1,90*,0.1,0.9
CC1(C)Cc2cccc(OCC(=O)Nc3ccccc3N3CCOCC3)c2O1,91*,0.1,56*,0.4,0.9
COc1ccc(N2CCN(C(=S)Nc3cc(C)ccc3C)CC2)cc1,32,0.7,25,0.7,1
CSc1ncc2c(n1)-c1cc(C)ccc1SC2,0,1,21,0.8,1
COc1ccc(OC)c(N(CC(=O)Nc2ccc(NC(C)=O)cc2)S(C)(=O)=O)c1,0,1,41,0.6,0.9
CCOC(=O)c1c(CC(C)C)csc1NC=O,22,0.8,36,0.6,1
SMILES,CYP2C19 inhib,CYP2C19 activ,CYP2C9 inhib,CYP2C9 activ,PLAP act
Cc1nc(-c2ccc(NS(C)(=O)=O)cc2)cs1,-11,1.1,3,1,1
C=CCn1c(O)c(C=Nc2ccc(Cc3ccncc3)cc2)c(=O)[nH]c1=S,88*,0.1,83*,0.2,1.5
Cc1nn(Cc2ccccc2)c(=O)n1N(C)c1ncc(C(F)(F)F)cc1Cl,67*,0.3,10,0.9,1.5
Nc1nnc(CC(=O)N2CCCCC2)s1,-2,1,0,1,0.9
O=C(O)c1ccc2c(c1)N(Cc1ccccc1)C(=O)c1ccccc1S2=O (stereo not given),-17,1.2,41,0.6,1.1
CCOC(=O)C(Sc1ncn[nH]1)c1ccccc1 (stereo not given),64*,0.4,26,0.7,1.7
O=C1COc2ccc(C(=O)CSc3nnc(Cc4cccs4)n3-c3ccccc3)cc2N1,15,0.9,85*,0.2,1.6
CCOC(=O)N1CCN(c2cc3[nH]c(=S)[nH]c3cc2F)CC1,15,0.8,-9,1.1,1.8
COc1cccc(C2C(C(=O)c3cccs3)=C(O)C(=O)N2CCCn2ccnc2)c1OC (stereo not given),77*,0.2,89*,0.1,1.6
COc1cc(OC)cc(OCC(O)Cn2cnc3cc(C)c(C)cc32)c1 (stereo not given),85*,0.2,57*,0.4,1.7
Cc1ccccc1NC(=O)N(C(C)C)C(C)C,7,0.9,16,0.8,0.9
Cc1ccc(S(=O)(=O)NCCCOC(=O)Nc2ccncc2)cc1,92*,0.1,100*,0,0.9
COc1cccc(-c2cc(N)nn2C(=O)Nc2ccc(Cl)cc2)c1,-7,1.1,25,0.8,1.2
CCOC(=O)c1c(-c2ccccc2)nnn1-c1nc(OC)nc(N2CCOCC2)n1,19,0.8,26,0.7,1.3
COCCSc1ccccc1C(=O)NCc1ccc2c(c1)OCO2,48,0.5,24,0.8,1.1
CCCNC(=O)CSc1nnc(C)s1,17,0.8,22,0.8,0.8
CCNS(=O)(=O)c1ccc(NC(=O)c2cccnc2)cc1,-1,1,78*,0.2,0.9
Cc1noc(/C=C/N(C)C)c1S(=O)(=O)N1CCCC(C(=O)NC(C)c2ccccc2)C1 (stereo not given),34,0.7,68*,0.3,1.5
Cc1ccc(C(NC(=O)N2CCOCC2)=C(Cl)Cl)cc1F,44,0.6,43,0.6,1
Cc1ccc(C(C)NC(=O)c2cc(C)oc2C)cc1 (stereo not given),77*,0.2,49,0.5,1
CCCCCC(=O)N1CC2(C)CN(C(=O)CCCCC)CC(C)(C1)C2=O,4,1,-3,1,0.9
Cc1ccc(N(CCCCN2C(=O)c3ccccc3C2=O)C(=O)c2cccc([N+](=O)[O-])c2)cc1,64*,0.4,61*,0.4,1.1
C=CCc1ccccc1OCC(O)Cn1ccnc1C (stereo not given),57*,0.4,17,0.8,1.2
CCn1c(SCC(=O)c2ccccc2)nc2c(c1=O)SC(C)C2 (stereo not given),38,0.6,90*,0.1,1.1
CC(C)CC(=O)c1c[nH]c(C(=O)NCCCN2CCOCC2)c1,-17,1.2,-9,1.1,1.2
